Results on 73 compounds are retold here after PubChem BioAssay AID686978 (National Center for Advancing Translational Sciences (NCATS), 2013).

SMILES strings stand for the structures. Out of some 420,000 compounds screened, about 64,000 (15%) were called active. Another 27% or so got no clear call; they are omitted. The call rests on the fitted dose curve; in most records, active means well fitted inhibition curve with a large enough effect; inconclusive means small, poorly fitted or top-dose-only effect; inactive means flat fitted curve, though single readings scatter. These entries were drawn from the full list. Where a call stands in place of a potency, no number is given.
Potency means the concentration at half of the fitted maximal effect.

The test in a line: qHTS for Inhibitors of human tyrosyl-DNA phosphodiesterase 1 (TDP1): qHTS in cells in absence of CPT. Further: nearly all actives have a fitted effect of over 55% in size. To be noted: DT40 Tdp1-/- hTDP1 cells, no CPT, ATP luminescence, 48 h; activity change, negative = growth inhibition: at 46.2 µM (top of the series). The procedure, abridged:
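Luminescent ATP content (CellTiter-Glo) served as the growth readout. Knockout chicken DT40 cells expressing human TDP1 were exposed to compounds without camptothecin for a minimum 48 hr at 37 °C.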
(In general: In qHTS, concentration-response curves come from the screen itself.)
`CCC(=O)Nc1nc(OC)cc(OC)n1`: the Potency result was “inactive”. Turning to `Cc1c(C(=O)Nc2cccc(Cl)c2)cn2c(nc3ccccc32)c1C#N`, the Potency was 11.6 µM (active). Regarding `CC1CC(C)CN(C(=O)C2CC(=O)N(c3ccc(F)cc3)C2)C1` (stereo not drawn), the Potency result was “inactive”. Take `O=C(CSc1cn(CC(=O)N2CCOCC2)c2ccccc12)Nc1ccccc1`: the Potency entry is “inactive”.

For the compound `CC1=C(C(=O)N2CCOCC2)CC(CC(=O)NCCCN(C)C)C(=O)N1Cc1ccc(C(C)(C)C)cc1` (stereo not drawn), the Potency entry was “inactive”. The same measure for `Clc1ccc(Cn2ncc3c(NCc4cccnc4)ncnc32)cc1`: 20.6 µM (active); for `CC(=O)c1ccc(OCC(=O)N(C)C2CCS(=O)(=O)C2)cc1` (stereo not drawn): “inactive”; for `COc1ccc(Cl)cc1C=CC=NNC(=O)c1ccncc1`: “inactive”.

Turning to `CC(C)c1ccc(S(=O)(=O)NC2CCCC2)cc1`, the Potency entry was “inactive”. For `CCc1cccc(-n2nnc(-c3nsc(NC(=O)c4ccc(C)cc4)n3)c2C)c1`, the Potency was 8.2 µM (active).

As for `CN=C1SC(C(=O)O)CC(=O)N1C` (stereo not drawn), the Potency entry is “inactive”. With `Cc1ccc(-c2c3c(=O)n(C)c(=O)n(C)c3cn2-n2cnnc2)cc1`, the Potency is 20.6 µM (active). For the compound `Cc1cc(-c2ccc(C)c(S(=O)(=O)NC(C)Cc3ccco3)c2)on1` (stereo not drawn), the Potency result was “inactive”.

As for `COc1ccccc1NC(=O)CSC1=Nc2ccccc2C2=NC(CC(=O)NCc3cccs3)C(=O)N12` (stereo not drawn), the Potency is 20.6 µM (active). With `COCCCN(C(=O)Cn1ncc2c(=O)oc3ccc(C)cc3c21)C(C)c1ccncc1` (stereo not drawn), the Potency entry was “inactive”. On to `CN(C)Cc1c(C#N)c2ccccc2n1C`, for which the Potency entry is “inactive”.

As for `Fc1ccccc1CCNc1nnnn1-c1ccccc1`, the Potency result was “inactive”.

Take `CCOC(=O)c1cc2cc3ccccc3cc2oc1=O`: the Potency entry was “inactive”. As for `FC(F)Oc1ccccc1C1CC(c2ccc(Br)s2)Nc2ncnn21` (stereo not drawn), the Potency was 16.4 µM (active). Then `COc1ccc(NC(=O)NN2CCN(C)CC2)c(OC)c1`, with “inactive”.

As to `C/C(=C\C(=O)c1ccc(Br)cc1)N1CCCCC1`, the Potency entry is “inactive”.

For the compound `Nc1nc(NCC(=O)O)nc(N2CCCCCC2)c1[N+](=O)[O-]`, the Potency entry is “inactive”. With `CC(Oc1ccc2ccccc2c1)C(=O)NNC(=S)NC(=O)c1ccco1` (stereo not drawn), the Potency was 16.4 µM (active).

For the compound `CCN(CCCNC(=O)c1cc(Nc2ccc(OC)cc2)nc2ccccc12)c1cccc(C)c1`, the Potency is 20.6 µM (active). In the case of `CC1CCN(C(=O)COC(=O)c2cc(=O)[nH]c3ccccc23)CC1`, the Potency result was “inactive”. `COc1ccc2c(c1)c1ncn(Cc3ccccn3)c(=O)c1n2C`: the Potency result was “inactive”. For `O=S(=O)(Cc1ccccc1)c1nc2ccccc2n1Cc1ccccn1`, the Potency result is “inactive”.

As to `CCCCc1nc2cc(C(=O)NCCc3cnn(C)c3)ccc2o1`, the Potency entry is “inactive”. As for `CN1CCN(C(=O)c2cnn(-c3ccccc3)c2NC(=O)c2ccc([N+](=O)[O-])cc2)CC1`, the Potency result was “inactive”. As to `O=C1CCCC(O)=C1N=Nc1ccc(S(=O)(=O)N2CCOCC2)cc1`, the Potency entry is “inactive”.

On to `O=C(CCc1ccccc1)NNC(=O)c1ccc(Br)cc1`, for which the Potency entry was “inactive”.

On to `Cc1cccc(C)c1NC(=O)CN1CCN(c2ccc(F)cc2)CC1`, for which the Potency is 20.6 µM (active). For the compound `O=C(CSc1nc2[nH]ncc2c(=O)n1-c1ccccc1)N1CCCc2ccccc21`, the Potency result was “inactive”. Take `Cc1ccc(C(=O)NC2CC(C)(C)NC(C)(C)C2)c(C)c1`: the Potency result is “inactive”. `COc1ccc(/C=C/C(=O)c2cc(Br)ccc(=O)c2O)cc1`: the Potency was 20.6 µM (active). For `CN1CCCC(OC(=O)COc2ccc(Br)cc2)C1` (stereo not drawn), the Potency entry is “inactive”. Consider `CC1CCc2sc(C(=O)N/N=C/C3CCCCC3)cc2C1` (stereo not drawn), for which the Potency result was “inactive”. For the compound `CCn1cc(S(=O)(=O)c2cccc(C)c2)c(=O)c2cc(F)c(N3CCN(C)CC3)cc21`, the Potency result is “inactive”.

In the case of `CC1CCCC(N2CCN(C(=O)c3ccc(F)cc3)CC2)C1` (stereo not drawn), the Potency result was “inactive”.

As to `Cn1nc(-c2ccccc2)c2cc([N+](=O)[O-])ccc21`, the Potency result is “inactive”. In the case of `COCCn1c(N)c(N(Cc2ccccc2)C(=O)C2CCCCC2)c(=O)[nH]c1=O`, the Potency result is “inactive”. The same measure for `CCOc1ccccc1C1CC(c2cccc(NS(C)(=O)=O)c2)=NN1C(=O)c1ccccc1` (stereo not drawn): “inactive”. Take `O=C(Nc1ccc2cn[nH]c2c1)c1ccc(S(=O)(=O)N2CCOCC2)cc1`: the Potency result was “inactive”. The same measure for `CCCc1nn2c(=O)cc(COC(=O)c3ccc(NC(=O)COc4ccc(F)cc4)cc3)nc2s1`: “inactive”; for `O=C(CN(CC1CCCO1)C(=O)CNS(=O)(=O)c1ccc(F)cc1)NCc1ccco1` (stereo not drawn): “inactive”; for `COc1ccccc1NC1=NC2(CCCC2)N=C(N)N1`: “inactive”.

Regarding `CC(C)c1ccc(C2C(C#N)=C(N)Oc3c2oc(CO)cc3=O)cc1` (stereo not drawn), the Potency entry was “inactive”. On to `COc1cccc(NC(=O)CCNS(=O)(=O)c2ccc3c(c2)oc(=O)n3C)c1`, for which the Potency entry was “inactive”.

For the compound `COc1ccc(-c2ccc(=O)n(CC(=O)Nc3ccc(Br)cc3F)n2)cc1`, the Potency result was “inactive”. As for `COc1ccc2cc(-c3nc(Cl)c4c5c(sc4n3)CC(C)CC5)c(=O)oc2c1` (stereo not drawn), the Potency result was “inactive”. Take `Cc1cc(C(=O)CCC(=O)NNC(=O)c2ccccc2O)c(C)s1`: the Potency result was “inactive”. Turning to `CCc1ccc(N(CC(=O)NCc2cccnc2)S(=O)(=O)c2ccccc2)cc1`, the Potency entry was “inactive”.

For `CC(C)(Oc1ccc(Cl)cc1)C(=O)OCC(=O)NCCc1ccc(S(N)(=O)=O)cc1`, the Potency entry is “inactive”. In the case of `CC(=O)c1ccc(N2CCN(S(=O)(=O)c3c(C)[nH]c(=O)[nH]c3=O)CC2)cc1`, the Potency entry was “inactive”. Turning to `CCN(CC)S(=O)(=O)c1ccc(Cl)c(C(=O)NC(C)C(c2cccs2)N2CCCC2)c1` (stereo not drawn), the Potency was 14.6 µM (active). As for `Cc1ccccc1NC(=O)Cc1nc(COC(=O)CNC(=O)c2ccc(Cl)cc2Cl)cs1`, the Potency result was “inactive”. For `COc1ccc(/C=C(/NC(=O)c2ccccc2)C(=O)Nc2cccc(C(=O)O)c2)cc1`, the Potency entry was “inactive”. For `Cc1ccccc1CNC(=O)Cn1c(C)c2cnn(-c3ccccc3)c(=O)c2c1C`, the Potency entry is “inactive”. Then `CSc1ccc(NC(=O)Cn2nnnc2-c2ccccc2F)cc1`, with “inactive”; and `CCC1C(=O)c2ccccc2N(C)C1=O` (stereo not drawn), with “inactive”; and `O=C(Nc1ccc2nc(SCC(=O)N3CCCc4ccccc43)sc2c1)c1ccc(F)cc1`, with 2.91 µM (active).

On to `CCCN(CCc1ccccc1)C1CCc2c(O)cccc2C1` (stereo not drawn), for which the Potency was 11.6 µM (active). As for `O=C(c1ccccc1)c1ccc(OCC(O)CN2CCCC2)cc1` (stereo not drawn), the Potency result was “inactive”. In the case of `CC(C)(C)c1ccc(C(=O)N2CCN(CCNC(=O)C(=O)Nc3ccc(F)cc3)CC2)cc1`, the Potency was 10.3 µM (active). Turning to `O=C(Nc1cccc(Cl)c1)c1cc([N+](=O)[O-])ccc1N1CCN(CCO)CC1`, the Potency entry was “inactive”.

`CC(C)Sc1nnc([C@H](Cc2ccccc2)NC(=O)OC(C)(C)C)o1`: the Potency result was “inactive”. The same measure for `Cc1[nH]c2ccc(C(=O)N3CCN(C)CC3)cc2c1C`: “inactive”; for `COc1ccc(N2C(=O)CC(Sc3n[nH]c(-c4ccc(C)cc4)n3)C2=O)cc1` (stereo not drawn): 10.3 µM (active). Consider `O=C(COc1ccc(S(=O)(=O)NCc2ccccc2)cc1)N1CCOCC1`, for which the Potency entry is “inactive”. As for `COc1ccc2[nH]c(C(=O)N3CCN(C)CC3)c(C)c2c1`, the Potency result is “inactive”. On to `CC(C(=O)N1CCN(c2ccccc2F)CC1)c1ccc([N+](=O)[O-])cc1` (stereo not drawn), for which the Potency result is “inactive”. With `Fc1ccc(COc2cccc(-c3n[nH]c(=S)o3)c2)cc1`, the Potency entry is “inactive”. For the compound `COc1ccc(Br)cc1CN(C)CC(=O)Nc1cc([N+](=O)[O-])ccc1OC`, the Potency is 16.4 µM (active).
